Experimental data as given in PubChem BioAssay AID1159580 (chemical genetic matrix, 2015).
In all, about 5,500 compounds went through this assay and about 2,000 (36%) were called active. Not shown: some 18% with an inconclusive outcome. The list shows a part of the results. A number with no mark means an inactive call. No stated cut-off is given here; in the data, active means normalized growth mostly below about 0.91 (no sharp cut-off); inconclusive means no clear call, values can overlap the other calls; inactive means mostly above about 0.92.

Test: chemical genetic growth profiling, strain panel (AID 1159580);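 further: tested at 20 µM; growth read once vehicle control cultures reached saturation at 30 °C; 1 = growth at the plate median or of vehicle wells; lower values mean less growth of the strain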
Conditions: growth OD

O=S(=O)(O)CCS
normalized growth (S. cerevisiae deletion strains, locus YKL009W, strain mrt4, hits give low values): 1.02
normalized growth (S. cerevisiae deletion strains, locus YKL068W, hits give low values): 0.993
normalized growth (S. cerevisiae deletion strains, locus YKL085W, strain MDH1 (second series), hits give low values): 0.99
normalized growth (S. cerevisiae deletion strains, locus YKL085W, strain MDH1, hits give low values): 0.99
normalized growth (S. cerevisiae deletion strains, locus YKL160W, strain elf1, hits give low values): 0.941
normalized growth (S. cerevisiae deletion strains, locus YKL190W, strain CNB1, hits give low values): 1.01
normalized growth (S. cerevisiae deletion strains, locus YKR001C, strain vps1, hits give low values): 1.02
normalized growth (S. cerevisiae deletion strains, locus YKR026C, strain gcn3, hits give low values): 0.996
normalized growth (S. cerevisiae deletion strains, locus YKR091W, strain srl3, hits give low values): 0.98
normalized growth (S. cerevisiae deletion strains, locus YLL001W, strain dnm1, hits give low values): 1
normalized growth (S. cerevisiae deletion strains, locus YLL026W, hits give low values): 1.01
normalized growth (S. cerevisiae deletion strains, locus YLL041C, strain sdh2, hits give low values): 1
normalized growth (S. cerevisiae deletion strains, locus YLR027C, strain aat2, hits give low values): 0.997
normalized growth (S. cerevisiae deletion strains, locus YLR039C, strain RIC1, hits give low values): 1.03
normalized growth (S. cerevisiae deletion strains, locus YLR058C, strain SHM2, hits give low values): 1.02
normalized growth (S. cerevisiae deletion strains, locus YLR102C, strain apc9, hits give low values): 0.992
normalized growth (S. cerevisiae deletion strains, locus YLR113W, strain HOG1, hits give low values): 0.956
normalized growth (S. cerevisiae deletion strains, locus YLR221C, strain rsa3, hits give low values): 1.03
normalized growth (S. cerevisiae deletion strains, locus YLR258W, strain gsy2, hits give low values): 1
normalized growth (S. cerevisiae deletion strains, locus YLR262C, strain YPT6 (second series), hits give low values): 1.01
normalized growth (S. cerevisiae deletion strains, locus YLR262C, strain YPT6, hits give low values): 1.05
normalized growth (S. cerevisiae deletion strains, locus YLR268W, strain sec22, hits give low values): 0.993
normalized growth (S. cerevisiae deletion strains, locus YLR320W, strain mms22, hits give low values): 0.979
normalized growth (S. cerevisiae deletion strains, locus YLR330W, strain CHS5, hits give low values): 1.02
normalized growth (S. cerevisiae deletion strains, locus YLR342W, strain FKS1 (second series), hits give low values): 0.989
normalized growth (S. cerevisiae deletion strains, locus YLR342W, strain FKS1, hits give low values): 0.965
normalized growth (S. cerevisiae deletion strains, locus YLR357W, strain rsc2, hits give low values): 0.912
normalized growth (S. cerevisiae deletion strains, locus YLR370C, strain arc18, hits give low values): 0.98
normalized growth (S. cerevisiae deletion strains, locus YLR371W, strain rom2, hits give low values): 0.996
normalized growth (S. cerevisiae deletion strains, locus YLR384C, strain iki3, hits give low values): 0.97
normalized growth (S. cerevisiae deletion strains, locus YLR418C, strain cdc73, hits give low values): 0.976
normalized growth (S. cerevisiae deletion strains, locus YML016C, strain PPZ1, hits give low values): 1.01
normalized growth (S. cerevisiae deletion strains, locus YML032C, strain rad52, hits give low values): 0.992
normalized growth (S. cerevisiae deletion strains, locus YML120C, strain ndi1, hits give low values): 0.993
normalized growth (S. cerevisiae deletion strains, locus YML124C, strain tub3, hits give low values): 0.994
normalized growth (S. cerevisiae deletion strains, locus YMR058W, strain fet3, hits give low values): 1.01
normalized growth (S. cerevisiae deletion strains, locus YMR078C, strain ctf18, hits give low values): 0.991
normalized growth (S. cerevisiae deletion strains, locus YMR125W, strain sto1, hits give low values): 0.961
normalized growth (S. cerevisiae deletion strains, locus YMR129W, hits give low values): 0.988
normalized growth (S. cerevisiae deletion strains, locus YMR205C, strain PFK2, hits give low values): 1.01
normalized growth (S. cerevisiae deletion strains, locus YMR223W, strain ubp8, hits give low values): 0.987
normalized growth (S. cerevisiae deletion strains, locus YMR231W, strain pep5, hits give low values): 0.978
normalized growth (S. cerevisiae deletion strains, locus YMR307W, strain GAS1, hits give low values): 1
normalized growth (S. cerevisiae deletion strains, locus YNL067W, strain RPL9B, hits give low values): 1.03
normalized growth (S. cerevisiae deletion strains, locus YNL071W, strain lat1, hits give low values): 0.996
normalized growth (S. cerevisiae deletion strains, locus YNL153C, strain GIM3, hits give low values): 1.04
normalized growth (S. cerevisiae deletion strains, locus YNL183C, strain NPR1, hits give low values): 0.933
normalized growth (S. cerevisiae deletion strains, locus YNL209W, strain ssb2, hits give low values): 0.981
normalized growth (S. cerevisiae deletion strains, locus YNL233W, strain BNI4, hits give low values): 1.02
normalized growth (S. cerevisiae deletion strains, locus YNL248C, strain rpa49, hits give low values): 0.947
normalized growth (S. cerevisiae deletion strains, locus YNL250W, strain rad50, hits give low values): 0.987
normalized growth (S. cerevisiae deletion strains, locus YNL271C, strain bni1, hits give low values): 0.981
normalized growth (S. cerevisiae deletion strains, locus YNL298W, strain CLA4, hits give low values): 0.982
normalized growth (S. cerevisiae deletion strains, locus YNL307C, strain MCK1, hits give low values): 0.984
normalized growth (S. cerevisiae deletion strains, locus YNL322C, strain KRE1 (second series), hits give low values): 0.967
normalized growth (S. cerevisiae deletion strains, locus YNL322C, strain KRE1, hits give low values): 1.01
normalized growth (S. cerevisiae deletion strains, locus YNR049C, strain mso1, hits give low values): 0.964
normalized growth (S. cerevisiae deletion strains, locus YNR052C, strain pop2, hits give low values): 0.995
normalized growth (S. cerevisiae deletion strains, locus YOL006C, strain TOP1, hits give low values): 1.07
normalized growth (S. cerevisiae deletion strains, locus YOL012C, strain htz1): 1.22
normalized growth (S. cerevisiae deletion strains, locus YOL147C, strain pex11, hits give low values): 0.989
normalized growth (S. cerevisiae deletion strains, locus YOR001W, strain rrp6, hits give low values): 0.996
normalized growth (S. cerevisiae deletion strains, locus YOR061W, strain CKA2, hits give low values): 1.02
normalized growth (S. cerevisiae deletion strains, locus YOR069W, strain VPS5, hits give low values): 1.01
normalized growth (S. cerevisiae deletion strains, locus YOR070C, strain gyp1, hits give low values): 0.988
normalized growth (S. cerevisiae deletion strains, locus YOR080W, strain dia2, hits give low values): 0.964
normalized growth (S. cerevisiae deletion strains, locus YOR083W, strain WHI5, hits give low values): 0.888 (active)
normalized growth (S. cerevisiae deletion strains, locus YOR106W, strain vam3, hits give low values): 0.982
normalized growth (S. cerevisiae deletion strains, locus YOR136W, strain idh2, hits give low values): 0.994
normalized growth (S. cerevisiae deletion strains, locus YOR144C, strain elg1, hits give low values): 0.993
normalized growth (S. cerevisiae deletion strains, locus YOR184W, strain ser1, hits give low values): 0.983
normalized growth (S. cerevisiae deletion strains, locus YOR231W, strain MKK1, hits give low values): 0.974
normalized growth (S. cerevisiae deletion strains, locus YOR265W, strain rbl2, hits give low values): 0.999
normalized growth (S. cerevisiae deletion strains, locus YOR270C, strain vph1, hits give low values): 0.939
normalized growth (S. cerevisiae deletion strains, locus YOR290C, strain snf2, hits give low values): 0.974
normalized growth (S. cerevisiae deletion strains, locus YOR316C, strain cot1, hits give low values): 0.988
normalized growth (S. cerevisiae deletion strains, locus YPL051W, strain arl3, hits give low values): 0.991
normalized growth (S. cerevisiae deletion strains, locus YPL055C, strain LGE1, hits give low values): 1.07
normalized growth (S. cerevisiae deletion strains, locus YPL078C, strain atp4, hits give low values): 0.969
normalized growth (S. cerevisiae deletion strains, locus YPL106C, strain sse1, hits give low values): 0.96
normalized growth (S. cerevisiae deletion strains, locus YPL240C, strain hsp82, hits give low values): 0.994
normalized growth (S. cerevisiae deletion strains, locus YPL241C, strain CIN2, hits give low values): 1.01
normalized growth (S. cerevisiae deletion strains, locus YPL256C, strain CLN2, hits give low values): 0.997
normalized growth (S. cerevisiae deletion strains, locus YPR119W, strain clb2, hits give low values): 0.99
normalized growth (S. cerevisiae deletion strains, locus YPR141C, strain kar3, hits give low values): 0.987
normalized growth (S. cerevisiae deletion strains, locus YPR163C, strain tif3, hits give low values): 0.99
normalized growth (S. cerevisiae deletion strains, locus YPR167C, strain met16, hits give low values): 0.98
normalized growth (S. cerevisiae deletion strains, strain wtn01, hits give low values): 0.981
normalized growth (S. cerevisiae strains, strain wild type, hits give low values): 1.01
